# Laboratory results taken from PubChem BioAssay.
# Active and inactive are the calls of the source.
# How the values were obtained:
# [1] = test system: Plasmodium falciparum Sir2 (PF13_0152, Sir2A); assay: pfSir2 binders on small-molecule microarrays, primary screen, biochemical, small-molecule microarray, 635 nm fluorescence (AID 1098); details: small-molecule microarray binding, fluorescence 635 nm; higher = more signal;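 also: score merges spot fluorescence intensity with its signal-to-noise ratio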
# [2] = small-molecule microarray binders of probe aDKK1, primary screen, biochemical, biotinylated probe, 635/667 nm fluorescence (AID 1099); details: higher = more signal;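 also: score merges 667nm spot fluorescence with signal to noise across triplicate slides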
# [3] = small-molecule microarray binders of probe aCHRDL2, primary screen, biochemical, biotinylated probe, 635/667 nm fluorescence (AID 1100); details: higher = more signal
# [4] = splicing luciferase reporter signal modulators, primary screen, spliceosome inhibition project, cell-based, HEK293, splice +/- reporter (AID 1101); details: luminescence, 24 h, higher = more signal, called active from +8 up or from −8 down;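 also: HEK293 cells carrying a splicing-competent luciferase reporter gene; test concentration not given here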
# [5] = biological target: Fibroblast growth factor 10 (Homo sapiens) (UniProt O15520); assay: FGF10 binders on small-molecule microarrays, primary screen, biochemical, small-molecule microarray, 635 nm fluorescence (AID 1102); details: FGF10 binding, fluorescence 635 nm, higher = more signal
# Fibroblast growth factor 10 (Homo sapiens), sequence (O15520 whole entry, looked up): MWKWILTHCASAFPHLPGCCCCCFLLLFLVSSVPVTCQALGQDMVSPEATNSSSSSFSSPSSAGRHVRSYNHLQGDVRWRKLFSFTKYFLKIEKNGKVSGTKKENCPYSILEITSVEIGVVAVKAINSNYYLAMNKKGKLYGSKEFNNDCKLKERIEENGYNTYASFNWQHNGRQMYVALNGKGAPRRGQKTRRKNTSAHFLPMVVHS
# [6] = test system: glycogen synthase kinase-3 (GSK3A per assay name; protocol says GSK3B); assay: GSK3 binders on small-molecule microarrays, primary screen, biochemical, small-molecule microarray, 635 nm fluorescence, GSK3A (AID 1103); details: small-molecule microarray binding, fluorescence 635 nm; higher = more signal; also: the record names both GSK3A and GSK3B
# [7] = biological target: Epidermal growth factor receptor (Homo sapiens) (UniProt P00533); assay: EGFR binders on small-molecule microarrays, primary screen, biochemical, small-molecule microarray, 635 nm fluorescence (AID 1104); details: EGFR binding, higher = more signal;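 also: score merges 667 nm emission intensity with spot signal to noise over triplicate slides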
# Epidermal growth factor receptor (Homo sapiens), sequence (P00533 whole entry, looked up): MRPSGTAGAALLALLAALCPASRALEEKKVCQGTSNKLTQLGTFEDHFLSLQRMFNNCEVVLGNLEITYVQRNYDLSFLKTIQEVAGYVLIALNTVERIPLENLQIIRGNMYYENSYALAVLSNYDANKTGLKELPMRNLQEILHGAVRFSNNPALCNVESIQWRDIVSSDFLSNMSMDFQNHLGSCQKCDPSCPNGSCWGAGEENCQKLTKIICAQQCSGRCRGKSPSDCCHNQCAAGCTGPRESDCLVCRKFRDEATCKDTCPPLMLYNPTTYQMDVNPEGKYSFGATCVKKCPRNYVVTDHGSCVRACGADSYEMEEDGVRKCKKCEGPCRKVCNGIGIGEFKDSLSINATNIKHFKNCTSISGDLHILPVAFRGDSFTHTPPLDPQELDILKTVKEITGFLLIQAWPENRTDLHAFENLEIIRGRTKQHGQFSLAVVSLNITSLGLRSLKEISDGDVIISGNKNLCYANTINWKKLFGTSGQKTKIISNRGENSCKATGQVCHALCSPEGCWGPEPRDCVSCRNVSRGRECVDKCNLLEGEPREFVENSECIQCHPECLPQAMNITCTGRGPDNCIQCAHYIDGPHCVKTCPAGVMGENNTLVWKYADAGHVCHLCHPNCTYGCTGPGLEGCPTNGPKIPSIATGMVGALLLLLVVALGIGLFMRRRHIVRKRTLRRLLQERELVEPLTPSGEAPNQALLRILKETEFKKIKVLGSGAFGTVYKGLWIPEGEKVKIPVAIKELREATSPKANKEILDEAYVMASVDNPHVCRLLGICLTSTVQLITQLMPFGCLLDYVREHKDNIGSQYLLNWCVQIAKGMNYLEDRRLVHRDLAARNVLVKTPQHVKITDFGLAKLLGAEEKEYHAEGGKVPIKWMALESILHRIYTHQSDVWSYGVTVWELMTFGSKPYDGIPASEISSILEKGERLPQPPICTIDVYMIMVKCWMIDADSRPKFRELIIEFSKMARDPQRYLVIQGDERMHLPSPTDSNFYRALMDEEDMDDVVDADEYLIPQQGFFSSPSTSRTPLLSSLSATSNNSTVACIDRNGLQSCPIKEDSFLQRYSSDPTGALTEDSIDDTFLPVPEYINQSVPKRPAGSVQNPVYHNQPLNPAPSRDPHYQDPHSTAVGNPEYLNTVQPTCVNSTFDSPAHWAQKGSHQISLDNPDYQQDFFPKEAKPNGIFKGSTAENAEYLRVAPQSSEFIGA
# [8] = biological target: Follistatin-related protein 3 (Homo sapiens) (UniProt O95633); assay: FSTL3 binders on small-molecule microarrays, primary screen, biochemical, small-molecule microarray, 635 nm fluorescence (AID 1105); details: FSTL3 binding, higher = more signal;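 also: score merges emission near 667 nm and signal to noise per printed spot across three slides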
# Follistatin-related protein 3 (Homo sapiens), sequence (O95633 whole entry, looked up): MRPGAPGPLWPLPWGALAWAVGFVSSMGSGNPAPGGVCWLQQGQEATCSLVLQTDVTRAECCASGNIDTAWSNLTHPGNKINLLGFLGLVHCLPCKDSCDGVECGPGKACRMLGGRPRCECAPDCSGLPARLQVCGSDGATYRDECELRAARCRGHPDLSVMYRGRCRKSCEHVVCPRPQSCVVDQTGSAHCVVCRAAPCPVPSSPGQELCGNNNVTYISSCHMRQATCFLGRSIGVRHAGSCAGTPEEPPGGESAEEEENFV
# [9] = biological target: Dickkopf-related protein 1 (Homo sapiens) (UniProt O94907); assay: DKK1 binders on small-molecule microarrays, primary screen, biochemical, small-molecule microarray, 635 nm fluorescence scan (AID 1106); details: DKK1 binding, higher = more signal;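 also: score merges emission near 667 nm with signal to noise over three replicate slides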
# Dickkopf-related protein 1 (Homo sapiens), sequence (O94907 whole entry, looked up): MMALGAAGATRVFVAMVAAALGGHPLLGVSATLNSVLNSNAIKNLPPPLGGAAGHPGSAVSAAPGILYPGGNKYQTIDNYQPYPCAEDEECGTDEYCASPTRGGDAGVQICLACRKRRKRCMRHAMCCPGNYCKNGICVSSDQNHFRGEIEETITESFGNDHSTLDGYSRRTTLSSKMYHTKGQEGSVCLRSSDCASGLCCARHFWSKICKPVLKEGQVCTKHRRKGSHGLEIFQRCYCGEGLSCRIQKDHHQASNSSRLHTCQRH
# [10] = test system: Inhibin beta A chain (activin A); assay: INHBA (activin A) binders on microarrays, primary screen, biochemical, small-molecule microarray, 635 nm fluorescence scan (AID 1107); details: small-molecule microarray binding, higher = more signal;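 also: mouse activin A protein probed at 4.33 µg/mL on printed slides; score merges bound-protein fluorescence near 667 nm with spot signal-to-noise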
# [11] = test system: Human papillomavirus type 1a protein E7 (residues 44-93); assay: HPV1a E7 fragment binders on microarrays, primary screen, biochemical, small-molecule microarray, residues 44-93, 635 nm fluorescence (AID 1108); details: small-molecule microarray binding, fluorescence 635 nm; higher = more signal;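 also: E7 fragment applied at 1 µg/mL in TBST for 1 h at 4 C; score combines spot fluorescence with its signal to noise ratio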
# [12] = modulators of HCV replicon luciferase signal, primary screen, HCV replication inhibitor project, Huh7 cells, luciferase reporter (AID 1109); details: 48 h, higher = more signal;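 also: huh7 hepatoma cells harbouring a luciferase neomycin HCV replicon reporter; luciferase luminescence as measure of HCV replicon replication; test concentration not given here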
# [13] = biological target: Left-right determination factor 2 (Homo sapiens) (UniProt O00292); assay: LEFTY2 binders on small-molecule microarrays, primary screen, biochemical, small-molecule microarray, 635 nm fluorescence scan (AID 1110); details: LEFTY2 binding, higher = more signal
# Left-right determination factor 2 (Homo sapiens), sequence (O00292 whole entry, looked up): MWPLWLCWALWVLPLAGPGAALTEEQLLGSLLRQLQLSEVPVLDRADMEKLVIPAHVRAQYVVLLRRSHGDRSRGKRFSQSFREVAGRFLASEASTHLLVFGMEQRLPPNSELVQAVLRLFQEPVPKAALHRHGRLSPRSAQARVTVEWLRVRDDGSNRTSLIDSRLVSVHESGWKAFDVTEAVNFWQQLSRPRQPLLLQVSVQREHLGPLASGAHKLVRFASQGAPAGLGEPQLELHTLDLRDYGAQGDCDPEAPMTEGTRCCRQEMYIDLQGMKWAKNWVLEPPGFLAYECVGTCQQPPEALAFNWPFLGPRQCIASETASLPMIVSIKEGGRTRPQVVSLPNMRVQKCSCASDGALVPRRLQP
# [14] = biological target: Calmodulin-1 (Homo sapiens) (UniProt P0DP23); assay: CALM1 binders on microarrays, EGTA buffer, profiling panel, biochemical, small-molecule microarray, Cy5-labelled CALM1 (AID 1111); details: Cy5-CALM1 binding fluorescence, higher = more signal;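 also: labelled calmodulin applied in Tris saline Tween buffer holding calcium plus EGTA and DTT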
# [15] = biological target: Calmodulin-1 (Homo sapiens) (UniProt P0DP23); assay: calcium-bound CALM1 binders on microarrays, profiling panel, artefact control for SMM control-protein annotation, biochemical, small-molecule microarray, Cy5-labelled CALM1, plus calcium (AID 1112); details: Cy5-CALM1 binding fluorescence, higher = more signal;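 also: score merges spot fluorescence with signal to noise from triplicate slides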
# [16] = small-molecule microarray binders of probe aWnt5a, primary screen, biochemical, biotinylated probe, 635/667 nm fluorescence (AID 1113); details: higher = more signal;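 also: score merges 667 nm fluorescence intensity with signal-to-noise per printed feature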
# [17] = small-molecule microarray binders of probe aShh, primary screen, biochemical, biotinylated probe, 635/667 nm fluorescence (AID 1114); details: higher = more signal;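 also: probe is biotin-labelled aShh protein from a stem cell growth factor screen; measures binding of labelled protein to compounds printed on the slide; score merges feature fluorescence at 667 nm with signal-to-noise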
# [18] = small-molecule microarray binders of probe aNog, primary screen, biochemical, biotinylated probe, 635/667 nm fluorescence (AID 1115); details: higher = more signal;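 also: probe is biotinylated aNog protein used at 0.15 µg/mL for 1 h at 4 C; z-score combines 667 nm fluorescence of each spot with its signal to noise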
# [19] = biological target: Torsin-1A-interacting protein 1 (Homo sapiens) (UniProt Q5JTV8); assay: LAP1 binders from COS7 cell lysate, primary screen, small-molecule microarray, 635/667 nm fluorescence (AID 1116); details: COS7-hLAP1 lysate binding, 635 nm fluorescence, higher = more signal
# Torsin-1A-interacting protein 1 (Homo sapiens), sequence (Q5JTV8 whole entry, looked up): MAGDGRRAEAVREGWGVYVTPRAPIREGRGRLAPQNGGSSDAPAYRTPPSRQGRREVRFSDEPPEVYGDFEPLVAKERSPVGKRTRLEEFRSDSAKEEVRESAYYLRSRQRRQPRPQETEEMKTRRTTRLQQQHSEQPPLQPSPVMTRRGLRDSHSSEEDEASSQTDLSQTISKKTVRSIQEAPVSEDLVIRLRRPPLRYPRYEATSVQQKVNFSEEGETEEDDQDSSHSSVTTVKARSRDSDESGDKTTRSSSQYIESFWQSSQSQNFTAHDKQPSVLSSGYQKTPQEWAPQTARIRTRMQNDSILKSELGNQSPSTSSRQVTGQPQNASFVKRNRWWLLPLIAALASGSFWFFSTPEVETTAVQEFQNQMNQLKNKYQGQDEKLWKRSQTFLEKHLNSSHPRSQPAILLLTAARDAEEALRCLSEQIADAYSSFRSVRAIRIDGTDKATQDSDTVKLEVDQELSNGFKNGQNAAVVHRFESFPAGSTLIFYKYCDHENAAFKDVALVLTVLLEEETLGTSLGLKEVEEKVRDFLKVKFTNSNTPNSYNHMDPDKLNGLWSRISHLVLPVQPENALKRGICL
# [20] = biological target: Alpha-bungarotoxin (Bungarus multicinctus) (UniProt P60615); assay: alpha-bungarotoxin binders on microarray, profiling panel, artefact control for SMM control protein annotation, biochemical, small-molecule microarray, Alexa647 label, 635/667 nm fluorescence (AID 1117); details: alpha-BTX-A647 binding fluorescence, higher = more signal
# Alpha-bungarotoxin (Bungarus multicinctus), sequence (P60615 whole entry, looked up): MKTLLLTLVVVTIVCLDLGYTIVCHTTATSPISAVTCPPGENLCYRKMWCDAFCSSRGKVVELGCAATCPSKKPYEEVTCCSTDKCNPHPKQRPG
SMILES,composite z-score [1],composite z-score [2],composite z-score [3],z-score [4],composite z-score [5],composite z-score [6],composite z-score [7],composite z-score [8],composite z-score [9],composite z-score [10],composite z-score [11],z-score [12],composite z-score [13],composite z-score [14],composite z-score [15],composite z-score [16],composite z-score [17],composite z-score [18],composite z-score [19],composite z-score [20]
CC(C)[Si](OCCCNS(=O)(=O)c1ccc(Br)cc1)(C(C)C)C(C)C,0.373,0.526,0.0951,-0.619 (inactive),0.831,1.18,0.742,0.753,0.673,-0.415,0.186,-2.89,0.76,1.19,-0.371,0.037,-0.0553,0.0379,0.928,-0.249
[N-]=[N+]=NCc1ccccc1C[C@@]1(C(=O)N2CCOCC2)N=C(c2ccc(OCCCO)cc2)O[C@@H]1c1ccccc1N=[N+]=[N-],1.45,1.41,1.31,-0.531 (inactive),1.42,0.683,-0.11,0.436,-0.433,1.32,0.425,-1.14,-0.139,2.15,1.13,0.208,0.412,1.64,1.74,2.84
C=C(/C(=C/C[C@@H](OC(=O)c1ccncc1)c1ccc(CO)o1)c1cnc2ccccc2c1)C(C)C,0.885,0.138,-0.157,0.168 (inactive),1.06,1.29,0.623,1.43,0.574,1.58,-1.09,-1.05,0.846,1.64,-0.116,-0.124,-0.0626,0.221,1.36,0.474
C=CC[C@@]12N=C(c3ccc(OCCCO)cc3)O[C@@H]1c1ccccc1CN(Cc1ccccc1)C2=O,1.67,0.761,0.757,-0.291 (inactive),0.623,1.28,-0.0152,0.0791,0.191,1.01,1.17,-3.23,-0.397,1.06,0.429,-0.0403,0.116,0.87,1.08,1.56
CO[C@@H]1COC(=O)[C@H](COCc2ccccc2)NC(=O)CC=C[C@@H](C)[C@H](OC)COC(=O)[C@H](COCc2ccccc2)NC(=O)CC=C[C@H]1C,-0.23,-0.466,-0.942,-0.923 (inactive),0.168,0.376,0.48,0.424,0.96,1.51,-0.417,-0.0527,0.644,-0.409,-1.01,-0.0927,-0.0626,-0.349,-0.217,-0.774
CCN1C(C)=C(C(=O)OC)[C@@H](c2ccccc2)N2C(=O)[C@@]3(C(=O)OC)O[C@@]12[C@@H]1C(=O)N(C)C(=O)[C@@H]13,0.736,-0.0561,-0.45,-0.997 (inactive),1.25,0.622,0.471,1.41,1.1,0.613,-0.592,-0.0304,0.72,0.439,-0.686,-0.0882,-0.283,0.372,0.426,1.19
COC(=O)C1=C(C)N(Cc2ccccc2)c2c(C(=O)OC)c(C(=O)OC)c(C(=O)OC)c(=O)n2[C@@H]1c1ccccc1,0.119,-0.056,-0.32,-0.449 (inactive),0.583,0.37,0.12,0.287,0.436,0.16,-0.316,0.0883,0.431,1.61,0.141,-0.0806,-0.221,-0.0286,0.812,0.732
CC(C)(C)OC(=O)CC[C@]1(C(=O)NCCN2CCOCC2)N=C(c2ccc(OCCCO)cc2)O[C@H]1c1ccccc1CN=[N+]=[N-],0.639,0.626,0.777,-1.59 (inactive),-0.0042,0.813,-0.243,-0.49,-0.663,0.82,0.309,-1.77,0.0415,1.12,0.608,-0.0944,0.0469,0.816,2.12,2.01
CCOC(=O)C[C@H]1[C@H](OC(=O)c2cc3ccccc3oc2=O)[C@@H](NC(=O)c2ccc3ccccc3c2)c2cc(OCCCO)ccc2N1C(=O)c1ccc2ccccc2n1,0.209,0.0447,-0.19,-0.017 (inactive),0.876,0.4,0.573,1.09,0.858,0.392,-0.0309,-1.15,0.57,-0.0337,-0.463,0.0554,-0.138,0.193,0.529,0.992
CCCC=C(CCC)[C@@H](NS(=O)(=O)c1ccc(C(F)(F)F)cc1)c1ccc(-c2ccccc2)cc1,0.163,0.888,0.83,-1.69 (inactive),1.13,0.72,0.201,0.38,-0.112,0.835,1.32,-1.08,0.34,1.06,0.878,0.145,0.217,0.157,0.0541,0.709
Cc1ccc(S[C@]2(C(=O)NC(C)C)CC(=O)N(C3Cc4ccccc4C3)[C@@H]2c2ccc(CO)cc2)cc1,1.24,-0.786,0.556,-1.15 (inactive),-0.258,-0.106,-0.544,-0.0429,-1.2,-0.215,0.951,-2.01,-0.873,-0.329,-0.603,-0.098,-0.421,-0.315,1.52,1.12
